Source: PubChem BioAssay AID1159580 (chemical genetic matrix, 2015)
Values joined by “and” are separate entries in the source; they are usually repeats but may differ in a detail not shown here. Equal values may be shown once. About 2,000 (36%) of roughly 5,500 compounds were called active. Roughly 18% stayed inconclusive and do not appear here. Cut-off read from the data, not from the text of the source: active = normalized growth mostly below about 0.91 (no sharp cut-off); inconclusive = no clear call, values can overlap the other calls; inactive = mostly above about 0.92. The list shows a part of the results.

Test: chemical genetic growth profiling, strain panel (AID 1159580);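 note: tested at 20 µM; growth read once vehicle control cultures reached saturation at 30 °C; 1 = growth at the plate median or of vehicle wells; lower values mean less growth of the strain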
Details: S. cerevisiae deletion strains, growth OD

Measured: normalized growth

CC(C)CCCC(C)C1CCC2C3=CC[C@H]4C[C@@H](O)CC[C@]4(C)C3CC[C@@]21C (some centres not stated)
inactive: locus YAL021C, strain ccr4, stronger effect = lower value 0.965 | locus YAL026C, strain drs2, stronger effect = lower value 0.965 | locus YAL030W, strain snc1, stronger effect = lower value 0.985 | locus YBL061C, strain skt5, stronger effect = lower value 0.991 | locus YBR009C, strain hhf1, stronger effect = lower value 1.02 | locus YBR021W, strain FUR4, stronger effect = lower value 1.02 | locus YBR023C, strain chs3, stronger effect = lower value 0.961 | locus YBR171W, strain sec66, stronger effect = lower value 0.968 | locus YBR229C, strain ROT2, stronger effect = lower value 1.02 | locus YBR231C, strain swc5, stronger effect = lower value 0.967 | locus YBR279W, strain paf1, stronger effect = lower value 0.991 | locus YCL011C, strain gbp2, stronger effect = lower value 0.974 | locus YCL016C, strain dcc1, stronger effect = lower value 0.979 | locus YCL029C, strain bik1, stronger effect = lower value 0.994 | locus YCL061C, strain MRC1, stronger effect = lower value 0.986 | locus YCL069W, strain vba3, stronger effect = lower value 0.989 | locus YCR088W, strain abp1, stronger effect = lower value 0.983 | locus YDL005C, strain med2, stronger effect = lower value 0.997 | locus YDL035C, strain GPR1, stronger effect = lower value 0.996 | locus YDL040C, strain nat1, stronger effect = lower value 0.965 | locus YDL074C, strain BRE1, stronger effect = lower value 0.965 | locus YDL101C, strain DUN1, stronger effect = lower value 1.02 | locus YDL185W, strain tfp1, stronger effect = lower value 1 | locus YDL192W, strain arf1, stronger effect = lower value 0.981 | locus YDR001C, strain nth1, stronger effect = lower value 0.985 | locus YDR069C, strain doa4, stronger effect = lower value 0.98 | locus YDR101C, strain arx1, stronger effect = lower value 0.988 | locus YDR150W, strain NUM1, stronger effect = lower value 1.04 | locus YDR159W, strain sac3, stronger effect = lower value 1.01 | locus YDR162C, strain NBP2, stronger effect = lower value 0.958 | locus YDR195W, strain ref2 1.03 | locus YDR297W, strain sur2, stronger effect = lower value 0.975 | locus YDR318W, strain mcm21, stronger effect = lower value 1.01 | locus YDR334W, strain swr1, stronger effect = lower value 0.948 | locus YDR335W, strain msn5, stronger effect = lower value 0.967 | locus YDR388W, stronger effect = lower value 0.994 | locus YDR392W, strain spt3, stronger effect = lower value 0.863 | locus YDR502C, strain sam2, stronger effect = lower value 0.977 | locus YEL003W, strain gim4, stronger effect = lower value 0.976 | locus YEL037C, strain rad23, stronger effect = lower value 0.975 | locus YEL061C, strain CIN8 (second series), stronger effect = lower value 0.978 | locus YEL061C, strain CIN8, stronger effect = lower value 1.01 | locus YER015W, strain faa2, stronger effect = lower value 0.985 | locus YER016W, strain bim1, stronger effect = lower value 0.998 | locus YER110C, stronger effect = lower value 0.985 | locus YER111C, strain swi4, stronger effect = lower value 0.977 | locus YER155C, strain BEM2 (second series), stronger effect = lower value 0.973 | locus YER155C, strain BEM2, stronger effect = lower value 1.01 | locus YER167W, strain BCK2, stronger effect = lower value 1.06 | locus YFR010W, strain ubp6, stronger effect = lower value 0.983 | locus YGL078C, strain dbp3, stronger effect = lower value 0.982 | locus YGL086W, strain mad1, stronger effect = lower value 0.996 | locus YGL167C, strain pmr1, stronger effect = lower value 0.98 | locus YGL173C, strain kem1, stronger effect = lower value 0.968 | locus YGL227W, strain vid30, stronger effect = lower value 0.991 | locus YGL240W, strain doc1, stronger effect = lower value 0.984 | locus YGL248W, strain PDE1, stronger effect = lower value 1.03 | locus YGR135W, strain pre9, stronger effect = lower value 0.982 | locus YGR252W, strain gcn5, stronger effect = lower value 0.944 | locus YHR013C, strain ard1, stronger effect = lower value 0.957 | locus YHR027C, strain rpn1, stronger effect = lower value 0.973 | locus YHR030C, strain SLT2, stronger effect = lower value 1.01 and 0.993 | locus YHR079C, strain IRE1 (second series), stronger effect = lower value 1 | locus YHR079C, strain IRE1, stronger effect = lower value 1.02 | locus YHR094C, strain hxt1, stronger effect = lower value 0.988 | locus YHR129C, strain ARP1, stronger effect = lower value 1.01 | locus YHR142W, strain chs7, stronger effect = lower value 0.886 | locus YHR200W, strain rpn10, stronger effect = lower value 1.01 | locus YIL066C, strain RNR3, stronger effect = lower value 1.03 | locus YIL073C, strain SPO22, stronger effect = lower value 1.05 | locus YIL125W, strain kgd1, stronger effect = lower value 0.999 | locus YIR030C, strain dcg1, stronger effect = lower value 0.994 | locus YJL092W, strain hpr5, stronger effect = lower value 0.976 | locus YJL095W, strain BCK1 (second series), stronger effect = lower value 0.991 | locus YJL095W, strain BCK1, stronger effect = lower value 0.946 and 1 | locus YJL115W, strain asf1, stronger effect = lower value 0.966 | locus YJL129C, strain trk1, stronger effect = lower value 0.905 | locus YJL134W, strain LCB3, stronger effect = lower value 0.989 | locus YJL154C, strain vps35, stronger effect = lower value 0.995 | locus YJL164C, strain tpk1, stronger effect = lower value 0.956 | locus YJL166W, strain qcr8, stronger effect = lower value 0.971 | locus YJL168C, strain set2, stronger effect = lower value 0.995 | locus YJL187C, strain SWE1 (second series), stronger effect = lower value 0.994 | locus YJL187C, strain SWE1, stronger effect = lower value 0.985 | locus YJR043C, strain POL32, stronger effect = lower value 1.05
active: locus YDR137W, strain rgp1, stronger effect = lower value 0.823 | locus YGL253W, strain hxk2, stronger effect = lower value 0.909
